# Assay results published in PubChem BioAssay AID686978 (National Center for Advancing Translational Sciences (NCATS), 2013).
# Values joined by “and” are separate entries in the source; they are usually repeats but may differ in a detail not shown here. Equal values may be shown once. Hit rate of the full screen: of about 420,000 compounds, about 64,000 (15%) were called active. Inconclusive results (about 27%) are left out. The call rests on the fitted dose curve; in most records, active means well fitted inhibition curve with a large enough effect; inconclusive means small, poorly fitted or top-dose-only effect; inactive means flat fitted curve, though single readings scatter. A selection follows.
# Assay: qHTS for Inhibitors of human tyrosyl-DNA phosphodiesterase 1 (TDP1): qHTS in cells in absence of CPT; further: nearly all actives have a fitted effect of over 55% in size
# Details: DT40 Tdp1-/- hTDP1 cells, no CPT, ATP luminescence, 48 h; activity change, negative = growth inhibition: at 46.2 µM (top of the series)
# From the text: Human tyrosyl-DNA phosphodiesterase 1 (TDP1) is a novel repair gene, and we propose to use it as a new target for anticancer drug development. TDP1 is not an essential protein, but under treatment with topoisomerase I poison (camptothecin: CPT), TDP1 works as a critical factor for cell survival. To directly identify novel TDP1 inhibitors active in a cellular environment, we have knocked-out the Tdp1 gene in chicken DT40 cells (Tdp1-/-) and generated a complemented counterpart cells that contains a stable transfection of the human TDP1 gene (Tdp1-/-;hTDP1 cells). For the primary screen, Tdp1-/-;hTDP1 cells will be exposed to small molecules in the presence or absence of CPT, and their growth kinetics will be evaluated after 48 hours by measuring ATP activity. […] The hit compounds will then be evaluated in the presence or absence of CPT using Tdp1-/- cells. […] In tertiary assays, biochemical gel-based assays will be used to assess whether the hit compounds specifically target TDP1.
# To this end, we have screened this cell line against the MLSMR in two primary screens. In one screen we add CPT and in the other we screen in the absence of CPT; this AID represents the screen where CPT was absent.
# NIH Chemical Genomics Center [NCGC]
# NIH Molecular Libraries Probe Centers Network [MLPCN]
# Assay Submitter (PI): Yves Pommier, NCI
# DT40-hTDP1 cells without 20 nM Camptothecin (add 20 microL of DMSO in 1 L of cell culture medium) were dispensed at 400 cells/5microL/well in tissue culture treated 1536-well white wall/solid bottom assay plates (Greiner Bio-One North America, NC, U.S.A.) using a Multidrop Combi 8 channel dispenser (Thermo Fisher, Waltham, MA, USA). 23 nL compounds and controls were transferred using the pin tool (Kalypsys, San Diego, CA, USA) to the assay plates. The assay plates were then incubated at 37 masculineC for a minimum 48 hr. Three microL of Cell Titer Glo solution was added to the plates and incubated at RT in dark for 30 min. Luminescence was read using ViewLux (Perkin Elmer) with 1 sec exposure slow speed, high gain and 2x binning.
# On the % scale 0 is the no-effect control and ±100 the full control effect; potency means the concentration at half of the fitted maximal effect.
SMILES,"activity change, negative = growth inhibition",Potency
Cc1ccc(CN(C(=O)COc2ccc(Cl)cc2C)C2CCS(=O)(=O)C2)o1 (stereo not given),,23.1 µM (active)
COc1ccc(CCn2c(=N)c(C(=O)NCc3ccco3)cc3c(=O)n4cccc(C)c4nc32)cc1,,11.6 µM (active)
CCCCC(=O)Nc1ccc(C(=O)NCCCn2ccnc2)cc1,13.2% (inactive),
Cc1oc(C)c(C(=O)NCCCC(=O)O)c1C(=O)NCCCC(=O)O,-25.2% (inactive),
Cc1ccc(-c2csc3nnc(SCC(=O)NCc4ccco4)n23)cc1,-9.6% (inactive),
Cc1nn(CC(=O)N/N=C/c2ccc(F)cc2)c(C)c1[N+](=O)[O-],4.7% (inactive),
O=C(O)c1cc(Cl)c(Cl)cc1C(=O)Nc1cccc2ncccc12,-3.56% (inactive),
Cn1c(SCC(=O)NC2CCCCC2)nnc1-c1ccc(N)cc1,2.92% (inactive),
Cc1csc(=NC(=O)c2ccccc2)n1CCO,-16.2% (inactive),
CCNC(=O)NC(=O)C(C)OC(=O)C1CCN(S(=O)(=O)c2ccccc2F)CC1 (stereo not given),-0.61% (inactive),
Cc1ccc(C(=O)Nc2ccc(NC(=O)c3cccs3)cc2)c(C)c1,-23.5% (inactive),
CCCCCCOc1ccc(OC(=O)c2cccnc2)cc1,,13 µM (active)
COc1ccc2nc(-c3ccccn3)ccc2c1,,3.26 µM (active)
N/C(Cc1ccc([N+](=O)[O-])cc1)=N\OC(=O)COc1ccc2ccccc2c1,-4.59% (inactive),
O=C(NCC(=O)N1CCN(c2ccccc2F)CC1)c1cccs1,6.86% (inactive),
CNc1[nH]ncc1[N+](=O)[O-],-6.95% (inactive),
Cc1ccccc1-n1nc(C)c2c1N=C1C(Cl)=CC(Cl)=CN1C2c1ccc(C(=O)O)cc1 (stereo not given),14.2% (inactive),
COC(=O)C1=C(NC(=O)C(C)(C)C)CCS1,-2.33% (inactive),
Cn1nnnc1SCC(=O)Nc1sccc1C(N)=O,-0.145% (inactive),
CC(C)(C)c1ccc(C(=O)C[N+]2(C)CCCc3ccccc32)cc1 (stereo not given),,1.58 µM (active)
CNC1(c2nnnn2-c2c(C)cccc2C)CCOC(C)(C)C1 (stereo not given),15.9% (inactive),
Cc1nnc(NC(=O)Cn2c(=O)sc3ccccc32)s1,-4.38% (inactive),

SMILES,"activity change, negative = growth inhibition",Potency
Cc1ccc(C(=O)Nc2c(-c3ccccc3)[nH][nH]c2=O)cc1,15% (inactive),
O=C(COc1ccc(Br)cc1)OCC(=O)c1ccc[nH]1,8.39% (inactive),
CCOc1ccc(-n2c(SCC(=O)Nc3ccc(OC)cc3)nc3sc4c(c3c2=O)CCN(C)C4)cc1,-11.7% (inactive),
COc1ccccc1NC(=O)COC(=O)c1ccccc1SCC(=O)N1CCCC1,-5.43% (inactive),
COc1cccc(OC)c1C(=O)NC(=S)NCc1ccco1,-16.1% (inactive),
O=C1CCCC(O)=C1N=Nc1ccc2ncsc2c1,-12.3% (inactive),
CCOC(=O)C1CCN(S(=O)(=O)c2cc(F)ccc2OC)CC1,-17.4% (inactive),
CCCc1cc(-c2n[nH]c(=S)n2Cc2ccccc2)cs1,,29.1 µM (active)
CC/C=C/C(=O)N1CC2(CC(c3cccc(NC(=O)CC)c3)=NO2)C[C@H]1C(N)=O (stereo not given in full),-14.1% (inactive),
S=C(Nc1cccc(Cl)c1)Nc1ccc2cn[nH]c2c1,-3.53% (inactive),
CCCCc1nn2c(=O)cc(COC(=O)c3ccccc3NC(=O)C(C)(C)C)nc2s1,3.41% (inactive),
c1csc(-c2nnc(COc3ncnc4sccc34)o2)c1,-2.27% (inactive),
COc1cccc(C(=O)Oc2cc(C)[nH]c(=O)c2[N+](=O)[O-])c1,-8.65% (inactive),
COc1ccc(-c2nc(CS(=O)CC(=O)NCc3cccnc3)c(C)o2)cc1OC (stereo not given),-1% (inactive),
O=C(CNC(=O)c1ccco1)OCC(=O)c1ccccc1,-5.78% (inactive),
CCOc1ccc(CCN2C(=O)C(=O)N([C@@H](CC(C)C)CN3CCC[C@H]3CN3C(=O)C(=O)NC[C@@H]3Cc3ccccc3)C[C@@H]2CC(C)C)cc1,-20.4% (inactive),
Cc1ccc(S(=O)(=O)NCCSc2ccccc2)cc1[N+](=O)[O-],-20.9% (inactive),
COc1cccc(CSc2nc3nc(C)cc(C)n3n2)c1,-1.82% (inactive),
CCN1CCN(C(=O)N[C@@H](C(=O)N[C@@H]2C(=O)N3[C@@H]2SC(C)(C)[C@H]3C(=O)O)c2ccccc2)C(=O)C1=O,-0.422% (inactive),
Cc1cc(O)c(Sc2ccccc2)c(=O)o1,-11.9% (inactive),
COC(=O)c1ccc(CN(c2ccccc2OC)S(=O)(=O)c2cccs2)o1,,23.1 µM (active)
CCOC(=O)N1CCC(N2CCOc3ccc(CN4CCC(O)(c5cccnc5)CC4)cc3C2)CC1,-21.8% (inactive),

SMILES,"activity change, negative = growth inhibition",Potency
Cc1nn(C)c(C)c1S(=O)(=O)N1CCc2ccccc21,-29.2% (inactive),
CCCC(=O)N(CCc1ccccc1)Cc1nc2ccccc2c(=O)[nH]1,-19% (inactive),
O=C1c2ccccc2-c2ncnc3c(N4CCOCC4)cc(N4CCOCC4)c1c23,,10.3 µM (active)
CC(C)=CCN1CCN(Cc2cc3ccccc3[nH]2)CC1CCO (stereo not given),12.1% (inactive),
COC1=C/C(=C/c2c(N)n3nc(CC(=O)N4CCOCC4)sc3nc2=O)C=CC1=O,-9.01% (inactive),
CCc1nn(CCCN2CCN(c3cccc(Cl)c3)CC2)c(=O)n1CCOc1ccccc1,,15 µM (active) and 5.31 µM (active)
O=C(NCC1CCCO1)c1ccc2ccccc2n1 (stereo not given),5.68% (inactive),
O=C(NCc1ccco1)C(=O)c1cn(CC(=O)N2CCCCCC2)c2ccccc12,-8.99% (inactive),
Cc1csc(=O)n1CCC(=O)OCC(=O)Nc1ccc(N2CCOCC2)cc1,-5.01% (inactive),
CC/C(O)=C1\C(=O)CC(C)(C)CC1=NCCc1nc2ccccc2[nH]1,,20.6 µM (active)
COc1cc(C#Cc2ccc3cc(CCCO)oc(=O)c3c2)cc(OC)c1,,1.03 µM (active)
CCOCCCNC(=O)C(NC(=O)CNC(=O)c1ccccc1)c1ccc(OC)cc1 (stereo not given),4.34% (inactive),
C=CC(COCc1ccccc1)N(Cc1ccccc1)S(=O)(=O)c1ccccc1Br (stereo not given),,16.4 µM (active)
Cc1cccc([C@H]2[C@@H]3C=CC[C@@H](C)[C@@H]3C(=O)N2Cc2ccccc2)c1,,14.6 µM (active)
CCOc1ncccc1C(=O)OCc1cn2cc(Cl)ccc2n1,-11.7% (inactive),
Cc1ccc(S(=O)(=O)N2CCOCC2)cc1NC(=O)CSc1nnc(N)s1,-2.06% (inactive),
O=C(NCCSc1ccccc1)c1ccco1,-15% (inactive),
Cc1ccc(S(=O)(=O)NCC(=O)NNC(=O)c2ccc(Br)cc2)cc1C,-12.9% (inactive),
CN(CCO)S(=O)(=O)c1ccc2c(c1)C(=O)c1cc(S(=O)(=O)N(C)CCO)ccc1-2,-2.04% (inactive),
COc1ccc(/C=N/n2c(C)cc(C)cc2=O)cc1,-9.69% (inactive),
COc1ccc(-c2ccc3c(c2)C2CC3CCN2CCC#N)cc1 (stereo not given),,23.1 µM (active)
